Source: PubChem BioAssay (EPA / NIEHS)
Active and inactive are the calls of the source. The calls were made as follows: active = hit-call score of the fitted dose curve at least 0.9, where 1 is the maximum; inactive = score below 0.9.

Legend:
[1] = APR_HepG2_CellCycleArrest_24hr: Apredica 24-hour HepG2 Assay for Cell Cycle Arrest (AID 2282905); conditions: imaging, actives raise or lower the signal;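 also: cell cycle arrest scored as ratio of 2N to 4N nuclear DNA content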
Procedure: APR_HepG2_24hr is a cell-based, multiplexed-readout assay that uses HepG2, a human liver cell line, with measurements taken at 24 hours after chemical dosing in a 384-well plate.APR_HepG2_CellCycleArrest_24hr is one of 10 assay component(s) measured or calculated from the APR_HepG2_24hr assay. It is designed to make measurements of cell phenotype, a form of morphology reporter, as detected with fluorescence intensity signals by HCS Fluorescent Imaging technology.Data from the assay component APR_HepG2_CellCycleArrest_24hr was analyzed into 1 assay endpoint. This assay endpoint, APR_HepG2_CellCycleArrest_24hr, was analyzed with bidirectional fitting relative to DMSO as the negative control and baseline of activity. Using a type of morphology reporter, measures of all nuclear dna for gain or loss-of-signal activity can be used to understand the signaling at the pathway-level as they relate to the gene . Furthermore, this assay endpoint can be referred to as a primary readout, because this assay has produced multiple assay endpoints where this one serves a signaling function. To generalize the intended target to other relatable targets, this assay endpoint is annotated to the cell cycle intended target family, where the subfamily is arrest.
Cells were treated with dimethyl sulfoxide (DMSO) as a solvent control at a final concentration of 0.5% v/v or with compounds in DMSO with a resulting final DMSO concentration of 0.5% v/v. Compound treatment was done at concentrations of 0.39, 0.78, 1.56, 3.12, 6.24, 12.5, 25, 50, 100, and 200 uM in duplicate on each plate. Cells were treated with compounds for 1, 24, or 72 hr. Carbonyl […] m-chloro-phenylhydrazone (CCCP) and taxol were used as positive controls for mitochondrial function and cytoskeletal stability, respectively; DMSO served as the negative control for this experiment. Cells were fixed by the direct addition of 50 uL formaldehyde in Hank's Balanced Salt Solution (HBSS) to a final concentration of 3.7%. After incubation in the fixation medium for 30 min at room temperature (293-298 K), cells were rinsed twice with HBSS and treated with cell permeabilization buffer (16 uL of 0.5% Triton X-100) for 10 min at room temperature (293-298 K) before labeling. For mitochondrial membrane potential and mitochondrial measurements, pre-fixed cells were incubated with 50 uL of MitoTracker Red CMXRos (Invitrogen) at a concentration of 250 nM for 30 min before fixation. In the remaining cases, post-fixed cells were labeled by incubation with a multiplexed mixture of primary antibodies in HBSS for 60 min at room temperature (293-298 K) to detect immunoreactivity of c-Jun (1:500), phospho-histone H3 (1:100), phospho-histone H2A.x (1:200), p53 (1:400), alpha-tubulin (1:200) and Hoechst 33342 (2 ug/mL). Cells were labeled for multiplexed imaging on two separate plates: a) Hoechst 33342, MitoTracker Red, phospho-histone H3, and alpha-tubulin, and b) Hoechst 33342, phospho-histone H2A.x, and c-Jun. A final rinse with HBSS (50 uL) was performed before analysis. The primary and secondary antibodies for the proteins were phospho-histone H3 (rabbit anti-phospho-histone H3 and FITC-donkey anti-rabbit IgG), phospho-histone H2A.x (mouse anti-phospho-histone H2A.x and FITC-donkey anti-mouse IgG), c-Jun (rabbit anti-phospho-c-Jun and Cy3-donkey anti-rabbit IgG), p53 (sheep anti-p53 and Cy5-donkey anti-sheep IgG), alpha-tubulin (mouse anti-alpha-tubulin and Cy5-donkey anti-mouse IgG). These antibodies are available as the CellCiphr HepG2 assay kit (Millipore).Digital images of each well were captured using a Cellomics ArrayScan VTI (Thermo Scientific Cellomics) (0.8 NA objective, 0.63x optical coupler, and XF-93 filter set) at 20x magnification. The images were acquired using the autofocus feature of the ArrayScan instrument, which entails the following steps. First, the camera focuses on channel 1 (Hoechst 33342), where nuclei are identified. Second, a Z offset of 1 um is used for capturing mitochondria (MitoTracker Red). […]

[2] = APR_HepG2_NuclearSize_24hr: Apredica 24-hour HepG2 Assay for Nuclear Size (AID 2282907); conditions: high-content imaging, actives raise or lower the signal
Outline: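 HepG2 human liver cells were exposed for 24 hr to compounds at 0.39–200 uM (ten concentrations, duplicate) in 0.5% v/v DMSO. They were then formaldehyde-fixed, Triton-permeabilized and Hoechst 33342-stained, and nuclear diameter was imaged at 20x. Bidirectional fits were made against DMSO.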

[3] = APR_HepG2_CellLoss_24hr: Apredica 24-hour HepG2 Assay for Cell Loss (AID 2282908); conditions: high-content imaging;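 as to AC50: fit in both directions so a hit may be cell loss or gain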
Outline: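 Compounds were tested at 0.39–200 uM in duplicate with 0.5% v/v DMSO final. Cells were then fixed in 3.7% formaldehyde, Hoechst 33342 nuclei were imaged at 20x by HCS, and cell number was fitted bidirectionally against DMSO.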

[4] = APR_HepG2_MicrotubuleCSK_24hr: Apredica 24-hour HepG2 Assay for Microtubule CSK Stabilty (AID 2282909); conditions: HepG2 microtubule cytoskeleton imaging, actives raise or lower the signal
Outline: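 HepG2 cells exposed 24 h to compounds at 0.39–200 uM (duplicate, 0.5% v/v DMSO final), then fixed, permeabilized and immunostained for alpha-tubulin with Hoechst 33342. Cytoskeleton imaged at 20x; bidirectional fit versus DMSO baseline.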

[5] = APR_HepG2_MitoticArrest_24hr: Apredica 24-hour HepG2 Assay for Mitotic Arrest (AID 2282910); conditions: high-content imaging, actives raise or lower the signal
Outline: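 HepG2 cells, 24 h exposure at 0.39-200 uM (10 concentrations, duplicate, 0.5% DMSO). Fixed, stained for phospho-histone H3 with Hoechst; imaged by high-content microscopy, bidirectional fit versus DMSO.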

[6] = APR_HepG2_MitoMembPot_24hr: Apredica 24-hour HepG2 Assay for Mitochondrial Membrane Potential (AID 2282911); conditions: imaging, actives raise or lower the signal
Outline: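 HepG2 cells exposed 24 h to 0.39–200 uM compounds in duplicate, 0.5% v/v DMSO final. MitoTracker Red CMXRos 250 nM loaded 30 min before formaldehyde fixation; high-content imaging at 20x, bidirectional fit versus DMSO.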

[7] = APR_HepG2_MitoMass_24hr: Apredica 24-hour HepG2 Assay for Mitochondrial Mass (AID 2282912); conditions: high-content imaging, actives raise or lower the signal
Outline: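 Human HepG2 liver cells were exposed for 24 hr to compounds at 0.39–200 uM (duplicates, 0.5% v/v DMSO final). They were stained live with 250 nM MitoTracker Red CMXRos for 30 min, fixed in 3.7% formaldehyde, and imaged by HCS fluorescence; signals were fitted bidirectionally against DMSO.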

[8] = APR_HepG2_CellCycleArrest_72hr: Apredica 72-hour HepG2 Assay for Cell Cycle Arrest (AID 2282914); conditions: high-content imaging, actives raise or lower the signal
Outline: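 HepG2 cells exposed 72 h in duplicate to 0.39–200 uM compound, 0.5% DMSO final. Formaldehyde-fixed, Hoechst 33342-stained nuclei imaged at 20x, six fields per well; DNA content per valid cell quantified by cell-cycle image analysis, bidirectional fit versus DMSO.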

[9] = APR_HepG2_CellLoss_72hr: Apredica 72-hour HepG2 Assay for Cell Loss (AID 2282915); conditions: high-content imaging
Outline: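 HepG2 cells exposed 72 h to compound at 0.39–200 uM (10 concentrations, duplicate) in 0.5% DMSO. Fixed with 3.7% formaldehyde and Hoechst 33342-stained. Imaged at 20x; nuclear count gives cell number, fitted bidirectionally versus DMSO.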

[10] = APR_HepG2_p53Act_24hr: Apredica 24-hour HepG2 Assay for p53 Activation (AID 2282913); conditions: high-content imaging, actives raise or lower the signal
Outline: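 HepG2 cells exposed 24 h to compounds at 0.39–200 uM in duplicate, 0.5% v/v DMSO final; fixed, permeabilized, stained with anti-p53 antibody and Hoechst 33342; fluorescence imaging; bidirectional curve fit versus DMSO.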

Measured: AC50

OCC(CO)(CBr)CBr
not listed: [10]
inactive: all other assays above

CN(Cc1cnc2nc(N)nc(N)c2n1)c1ccc(C(=O)N[C@@H](CCC(=O)O)C(=O)O)cc1
not listed: [10]
inactive: all other assays above

CN(C)CCOC(c1ccccc1)c1ccccc1
inactive: [3] | [5] | [6] | [7]
active: [9] 90.8 µM

Cc1[nH]nc2c1N=C(c1ccccc1Cl)c1cc([N+](=O)[O-])ccc1N2
inactive: [4] | [5]
active: [1] 0.364 µM | [2] 0.512 µM | [3] 0.0391 µM | [6] 100 µM | [7] 1.09 µM | [8] 0.279 µM | [9] 1.49 µM

O=C(CCCN1CCC(O)(c2ccc(Cl)cc2)CC1)c1ccc(F)cc1
inactive: [6]
active: [3] 87.4 µM | [5] 34.5 µM | [7] 46 µM | [10] 98.3 µM | [9] 34.7 µM

O=C(c1ccccc1)c1ccccc1
inactive: [3] | [5] | [6] | [7] | [10] | [9]

CCCCC(CC)C(=O)O (stereo not given)
not listed: [10]
inactive: all other assays above

CCCCCCCCCCCCOS(=O)(=O)O
not listed: [10]
inactive: all other assays above

CS(=O)(=O)c1ccc([C@@H](CC2CCCC2)C(=O)Nc2cnccn2)cc1Cl
inactive: [3] | [5] | [6] | [7] | [10] | [9]

CC(=O)Nc1ccc(O)cc1
inactive: [3] | [5] | [6] | [7] | [9]

O=C1NS(=O)(=O)c2ccccc21
not listed: [10]
inactive: all other assays above

CCCCC=O
not listed: [10]
inactive: all other assays above

CCCCc1oc2ccccc2c1C(=O)c1cc(I)c(OCCN(CC)CC)c(I)c1
inactive: [6]
active: [3] 43.8 µM | [5] 15.7 µM | [7] 20.7 µM | [10] 33.5 µM | [9] 17.2 µM

N=C(N)c1ccc(OCCCCCOc2ccc(C(=N)N)cc2)cc1
active: [3] 9.33 µM | [4] 32.6 µM | [5] 30 µM | [7] 30 µM | [8] 4.81 µM | [9] 24.2 µM
inactive: [1] | [2] | [6]

CCCCCCCCCCCCCCC
not listed: [10]
inactive: all other assays above
